Results filed as inconclusive are left out. Active and inactive are the calls of the source. Calls come from the whole dose curve; as a rule, active = well fitted cell-killing curve with a large enough effect; inconclusive = small, poorly fitted or top-dose-only effect, or effect the other way; inactive = flat fitted curve, though single readings scatter.
Tests used:
Assay in all cases: Primary qHTS to identify gynecologic anti-cancer compounds using libraries of approved drugs and bioactive compounds (AID 1345084); note: nearly all actives have a fitted effect of over 55% in size
C33A = conditions: Gynecologic cancer cell panel viability, ATPlite luminescence, 48 h; series mostly up to 57.5 µM
Outline: (§1)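 Measured: luminescence after ATPlite addition (15 min, RT). Exposure: 48 h, 37 C, 5% CO2.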

CAOV3 = conditions: Gynecologic cancer cell panel viability, ATPlite luminescence, 48 h; series mostly up to 57.5 µM
Outline: as §1

CASKI = conditions: Gynecologic cancer cell panel viability, ATPlite luminescence, 48 h; series mostly up to 57.5 µM
Outline: as §1

Es-2 = conditions: Gynecologic cancer cell panel viability, ATPlite luminescence, 48 h; series mostly up to 57.5 µM
Outline: as §1

HeLa = conditions: Gynecologic cancer cell panel viability, ATPlite luminescence, 48 h; series mostly up to 57.5 µM
Outline: as §1

Hek293T = conditions: Gynecologic cancer cell panel viability, ATPlite luminescence, 48 h, control line for the selectivity index; series mostly up to 57.5 µM
Outline: as §1

JEG-3 = conditions: Gynecologic cancer cell panel viability, ATPlite luminescence, 48 h; series mostly up to 57.5 µM
Outline: as §1
% is set by controls: 0 for no effect and ±100 for the full control effect.

CC1(C)CC[C@]2(C(=O)O)CC[C@]3(C)C(=CCC4[C@@]5(C)C[C@H](O)[C@H](O[C@@H]6OC[C@H](O)[C@H](O)[C@H]6O)[C@@](C)(CO)C5CC[C@]43C)[C@@H]2C1 (stereo partly drawn)
inactive: Potency (C33A) | Potency (CAOV3) | Potency (CASKI) | Potency (Es-2) | Potency (HeLa) | Potency (Hek293T) | Potency (JEG-3)

O=C(OCc1cccc(O)c1O[C@@H]1O[C@H](CO)[C@@H](O)[C@H](O)[C@H]1O)C1(O)C(=O)C2C=CC1C1C=CC(=O)C(O)(C(=O)OCc3cccc(O)c3O[C@@H]3O[C@H](CO)[C@@H](O)[C@H](O)[C@H]3O)C21 (stereo partly drawn)
inactive: activity change, negative = cytotoxicity (C33A) -2.5% [at 11.6 µM] | activity change, negative = cytotoxicity (CAOV3) -10.6% [at 11.6 µM] | activity change, negative = cytotoxicity (CASKI) -17.5% [at 11.6 µM] | activity change, negative = cytotoxicity (Es-2) 2.61% [at 11.6 µM] | activity change, negative = cytotoxicity (HeLa) -8.79% [at 11.6 µM] | activity change, negative = cytotoxicity (Hek293T) 8.15% [at 11.6 µM] | activity change, negative = cytotoxicity (JEG-3) 0.323% [at 11.6 µM]

OC[C@H]1O[C@@H](Oc2cc(O)cc(-c3cc4ccc(O)cc4o3)c2)[C@H](O)[C@@H](O)[C@@H]1O
inactive: Potency (C33A) | Potency (CAOV3) | Potency (CASKI) | Potency (Es-2) | Potency (HeLa) | Potency (Hek293T) | Potency (JEG-3)

COC(=O)c1ccc(O[C@@H]2O[C@H](CO)[C@@H](O)[C@H](O)[C@H]2O)c(OC)c1
inactive: Potency (C33A) | Potency (CAOV3) | Potency (CASKI) | Potency (Es-2) | Potency (HeLa) | Potency (Hek293T) | Potency (JEG-3)

COC(=O)C1=CO[C@@H](O[C@@H]2O[C@H](CO)[C@@H](O)[C@H](O)[C@H]2O)[C@@H]2[C@@](C)(O)[C@@H](O)C[C@]12O
inactive: Potency (C33A) | Potency (CAOV3) | Potency (CASKI) | Potency (Es-2) | Potency (HeLa) | Potency (Hek293T) | Potency (JEG-3)

COC1CC(=O)CCC(C)OC(=O)CC1O (stereo not drawn)
inactive: Potency (C33A) | Potency (CAOV3) | Potency (CASKI) | Potency (Es-2) | Potency (HeLa) | Potency (Hek293T) | Potency (JEG-3)

O=C(/C=C/c1ccc(O)cc1)O[C@H]1[C@@H]2C=CO[C@@H](O[C@@H]3O[C@H](CO)[C@@H](O)[C@H](O)[C@H]3O)[C@@H]2[C@@]2(CO)O[C@@H]12
inactive: Potency (C33A) | Potency (CAOV3) | Potency (CASKI) | Potency (Es-2) | Potency (HeLa) | Potency (Hek293T) | Potency (JEG-3)

C=CC1(C)CC(O)C2(CCC3C(C)(C(=O)O)CCCC3(C)C2=O)C1 (stereo not drawn)
inactive: Potency (C33A) | Potency (CAOV3) | Potency (CASKI) | Potency (Es-2) | Potency (HeLa) | Potency (Hek293T) | Potency (JEG-3)

CC(=O)C1CCC2(C)C3=C(CCC12C)C1(C)CCC(=O)C(C)(C)C1CC3 (stereo not drawn)
inactive: Potency (C33A) | Potency (CAOV3) | Potency (CASKI) | Potency (Es-2) | Potency (HeLa) | Potency (Hek293T) | Potency (JEG-3)

COc1ccc2c3c1O[C@H]1C[C@@H](O)C=C[C@@]31CCN(C)C2
inactive: Potency (C33A) | Potency (CAOV3) | Potency (CASKI) | Potency (Es-2) | Potency (HeLa) | Potency (Hek293T) | Potency (JEG-3)

COc1ccc(/C=C/C(=O)O[C@@H]2[C@@H](OC(C)=O)[C@@H](OC(C)=O)[C@H](O[C@H]3[C@@H]4C=CO[C@@H](O[C@@H]5O[C@H](CO)[C@@H](O)[C@H](O)[C@H]5O)[C@@H]4[C@@]4(CO)O[C@@H]34)O[C@H]2C)cc1O
inactive: Potency (C33A) | Potency (CAOV3) | Potency (CASKI) | Potency (Es-2) | Potency (HeLa) | Potency (Hek293T) | Potency (JEG-3)

C=C(C)C(C)C1OC23CC4(CO2)C(CCC2C5(C)CCC(OC6OCC(O)C(OC7OC(CO)C(O)C(OC8OCC(O)C(O)C8O)C7O)C6OC6OC(CO)C(O)C6O)C(C)(C)C5CCC24C)C3C(C)(O)C1OC(C)=O (stereo not drawn)
inactive: activity change, negative = cytotoxicity (C33A) 2.75% [at 11.6 µM] | activity change, negative = cytotoxicity (CAOV3) 4.55% [at 11.6 µM] | activity change, negative = cytotoxicity (CASKI) 5.79% [at 11.6 µM] | activity change, negative = cytotoxicity (Es-2) 0.0055% [at 11.6 µM] | activity change, negative = cytotoxicity (HeLa) 1.27% [at 11.6 µM] | activity change, negative = cytotoxicity (Hek293T) 12% [at 11.6 µM] | activity change, negative = cytotoxicity (JEG-3) -1.98% [at 11.6 µM]

C=C1C(=O)OC2/C=C(\C)CC/C=C(\C(=O)O)CC/C=C(\C)CCC12 (stereo not drawn)
inactive: Potency (C33A) | Potency (CAOV3) | Potency (CASKI) | Potency (Es-2) | Potency (HeLa) | Potency (Hek293T) | Potency (JEG-3)

C[C@H]1[C@H](C)CC[C@]2(C(=O)O[C@@H]3O[C@H](CO)[C@@H](O)[C@H](O)[C@H]3O)CC[C@]3(C(=O)O)C(=CCC4[C@@]5(C)CC[C@H](O[C@@H]6O[C@H](CO)[C@@H](O)[C@H](O)[C@H]6O)C(C)(C)C5CC[C@]43C)[C@H]12 (stereo partly drawn)
inactive: activity change, negative = cytotoxicity (C33A) 2.9% [at 11.6 µM] | activity change, negative = cytotoxicity (CAOV3) 0.882% [at 11.6 µM] | activity change, negative = cytotoxicity (CASKI) 0.925% [at 11.6 µM] | activity change, negative = cytotoxicity (Es-2) -10.9% [at 11.6 µM] | activity change, negative = cytotoxicity (HeLa) 13.2% [at 11.6 µM] | activity change, negative = cytotoxicity (Hek293T) 3.39% [at 11.6 µM] | activity change, negative = cytotoxicity (JEG-3) 1.79% [at 11.6 µM]

CNc1nc(Nc2cnn([C@H]3CCN(C4COC4)C[C@@H]3F)c2Cl)ncc1C(F)(F)F
inactive: Potency (C33A) | Potency (CAOV3) | Potency (CASKI) | Potency (Es-2) | Potency (HeLa) | Potency (Hek293T) | Potency (JEG-3)

C[C@@H]1O[C@@H](O[C@H]2[C@H](O[C@H]3CC[C@@]4(C)C(CC[C@]5(C)C4CC=C4C6CC(C)(C)CC[C@]6(C(=O)O[C@@H]6O[C@H](CO[C@@H]7O[C@H](CO)[C@@H](O[C@@H]8O[C@@H](C)[C@H](O)[C@@H](O)[C@H]8O)[C@H](O)[C@H]7O)[C@@H](O)[C@H](O)[C@H]6O)CC[C@]45C)[C@]3(C)CO)OC[C@H](O)[C@@H]2O)[C@H](O)[C@H](O)[C@H]1O (stereo partly drawn)
inactive: activity change, negative = cytotoxicity (C33A) -8.84% [at 6.55 µM] | activity change, negative = cytotoxicity (CAOV3) 1.96% [at 6.55 µM] | activity change, negative = cytotoxicity (CASKI) -8.63% [at 6.55 µM] | activity change, negative = cytotoxicity (Es-2) 23.6% [at 6.55 µM] | activity change, negative = cytotoxicity (HeLa) -1.03% [at 6.55 µM] | activity change, negative = cytotoxicity (Hek293T) -5.22% [at 6.55 µM] | activity change, negative = cytotoxicity (JEG-3) -11.6% [at 6.55 µM]

C[C@@H]1C[C@H]2[C@@H]3CCC4=CC(=O)C=C[C@]4(C)[C@@]3(F)[C@@H](O)C[C@]2(C)[C@@]1(O)C(=O)COP(=O)(O)O
inactive: Potency (C33A) | Potency (CAOV3) | Potency (CASKI) | Potency (Es-2) | Potency (HeLa) | Potency (Hek293T) | Potency (JEG-3)

COc1cc(CCc2ccccc2)c(C(=O)O)c2c1CC(C(C)(C)O)O2 (stereo not drawn)
inactive: Potency (C33A) | Potency (CAOV3) | Potency (CASKI) | Potency (Es-2) | Potency (HeLa) | Potency (Hek293T) | Potency (JEG-3)

CC(C)=CCC/C(C)=C/CC/C(C)=C/CC[C@]1(C)CCc2cc(O)cc(C)c2O1
inactive: Potency (C33A) | Potency (CAOV3) | Potency (CASKI) | Potency (Es-2) | Potency (HeLa) | Potency (Hek293T) | Potency (JEG-3)
